hcDAF-12 act = activators of H. contortus DAF-12 nuclear receptor; 1.4% of 370,000 active; activation, % at 6.8 µM; HEK293 hcDAF-12 lit1-tk-luc reporter, luminescence; 0% DMSO, 100% Δ7-dafachronic acid;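 active = activation above the mean of all tested compounds plus 3 SD, cut at about 5.5% in these data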;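 note: 100% = response to 3 µM Δ7-dafachronic acid high control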
DAX1 inh-1 = inhibits human nuclear receptor DAX1; AID 504766; P51843; 0.99% of 340,000 active; HEK293 Gal4-DAX1 luciferase reporter, luminescence; inhibition, % at 6.75 µM;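 active = inhibition above the mean over all tested compounds plus 3 SD, cut at about 4.2% in these data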;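 note: 0% = DAX1-transfected cells with DMSO and 100% = empty-vector control cells with DMSO; inhibition shows as a rise in luminescence from relieved DAX1 repression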
Target sequence (P51843 207-470 limits assumed): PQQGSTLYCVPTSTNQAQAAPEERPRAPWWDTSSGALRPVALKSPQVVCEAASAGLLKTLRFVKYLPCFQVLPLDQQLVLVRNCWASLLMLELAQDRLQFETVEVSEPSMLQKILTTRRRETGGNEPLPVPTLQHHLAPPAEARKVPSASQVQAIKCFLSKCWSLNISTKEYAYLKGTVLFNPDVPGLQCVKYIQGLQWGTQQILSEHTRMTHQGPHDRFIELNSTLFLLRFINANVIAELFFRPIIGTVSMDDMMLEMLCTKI
ssDAF-12 act = activators of S. stercoralis DAF-12 nuclear receptor | HEK293 ssDAF-12/GRIP1 lit1-tk-luc reporter, luminescence; % of 3 µM dafachronic acid response | activation, % at 6.8 µM | 1% of 370,000 active | AID 652126;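 active = activation above the mean over all tested compounds plus 3 SD, cut at about 0.9% in these data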;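 note: 0% = DMSO-only wells and 100% = 3 µM delta7-dafachronic acid wells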
DAX1 inh-2 = inhibitors of DAX1 repression of SF-1 activated StAR promoter; 1.1% of 370,000 active; AID 652010; HEK293T StAR-luciferase reporter, SF-1/DAX-1 repression relief; inhibition, % at 6.8 µM;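 active = inhibition above the mean over all tested compounds plus 3 SD, cut at about 3.6% in these data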;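 note: 0% = DAX-1 cells with DMSO and 100% = cells lacking DAX-1 with DMSO; higher inhibition means more luminescence from relief of DAX-1 repression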
hgDAF12 agonist = agonists of H. glycines DAF-12 nuclear receptor; HEK293 GAL4-hgDAF12 UAS-luciferase reporter, agonist luminescence; normalized to butyrate control; activation, % at 6.8 µM; 1.8% of 370,000 active;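 active = activation above a cutoff set at the mean of all screened compounds plus 3 SD, cut at about 10% in these data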;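 note: 0% = DMSO wells and 100% = sodium butyrate wells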
* hit, by the source's call; . = not tested or not shown. Hits are enriched below; roughly 4.1% of the tested compounds scored in any of these assays.

SMILES	hcDAF-12 act	DAX1 inh-1	ssDAF-12 act	DAX1 inh-2	hgDAF12 agonist
O=C(CC1CC2CCC1C2)Nc1nc(-c2ccccn2)cs1 (configuration not stated)	6.3*	0	-1	0	8
Cc1cc(C)cc(C(=O)OCCN(C)C2CN(Cc3cn(Cc4ccccc4F)nn3)S(=O)(=O)C2)c1 (configuration not stated)	-2	.	-2	-1	0
COC(=O)c1cccc(Nc2cc(C)n(-c3cccc(C(=O)OC)c3)c(=O)c2)c1	-1	.	-1	0	-3
Cc1cccc(-n2ncc3c(NCc4ccccc4)ncnc32)c1	0	-1	0	-3	12*
NS(=O)(=O)c1cccc(NC(=O)c2cc(=O)c3ccccc3o2)c1	2	4.8*	-1	0	5
Cc1ccc(OCCCCCN2CCOCC2)c(Cl)c1	0	4.9*	0	0	3
C=CCNCc1ccc(OC)cc1OC	-1	.	-1	0	-2
Cc1cc(NC(=O)c2cccc(Cl)c2)n[nH]1	1	1	-1	2	8
Nc1nnc(-c2ccc(Cl)c(Cl)c2)s1	3	5.8*	-1	0	1
Nc1nc(COC(=O)c2ccco2)nc(Nc2ccccc2)n1	-1	4	-1	2	3
CCc1noc(C)c1C(=O)NNC(=O)c1nn(C)c(=O)c2ccccc12	0	0	-1	-1	2
COc1cc(NC(=O)[C@@H](Cc2ccccc2)NC(=O)[C@H]2O[C@@H](n3ccc(=O)[nH]c3=O)[C@H](O)[C@@H]2O)cc(OC)c1OC	0	.	-1	1	0
COc1cc(C(=O)Oc2c(OC)cc(C(=S)N3CCOCC3)cc2OC)cc(OC)c1OC	-1	5.0*	-2	0	-3
O=C(O)CSc1nnc2n(-c3ccccc3)c(=O)c3ccccc3n12	-1	5.4*	-1	0	-3
O=C(CN1CCOc2ccccc21)NC1CCN(Cc2ccccc2)CC1	0	1	0	-1	-2
COc1cccc(-c2cc(C(=O)Nc3cccc(O)c3)no2)c1	5	-2	0	4	11*
Clc1ccc(-c2[nH]ncc2N=Nc2ccccc2)cc1	0	1	-1	-1	-2
O=C(c1cccs1)N(C(=O)c1cccs1)c1ccc(Br)cn1	3	2	0	1	10
O=C(C1CCN(c2ncnc3c2sc2cccc(F)c23)CC1)N1CCCCC1	3	.	0	-1	2
O=C(Nc1ccc(F)cc1)c1ccccc1F	6.3*	1	-1	2	4
CCCN(CCC)C(=O)Cn1c2ccccc2c2nc(=O)cc(C)n21	4	-1	1.1*	1	-1
C/C(=N\OCc1ccc(C#N)cc1)c1ccccc1	1	4	-1	0	11*
CCCN1C=CC(=C2C(=O)c3ccccc3C2=O)C=C1	-6	-4	-4	-4	-14
C=CCN=C1NC(c2cccc(F)c2)C(C(=O)OC)=C(C)N1C (configuration not stated)	-2	.	-1	0	1
C=CC(=O)NC(C)(C)Cc1ccccc1	-2	1	-1	0	-2
SMILES	hcDAF-12 act	DAX1 inh-1	ssDAF-12 act	DAX1 inh-2	hgDAF12 agonist
C=CCN1[C@H](CO)[C@H](c2ccccc2)[C@@H]1C#N	-2	.	-1	0	-6
C=CCN1C(=O)[C@]2(OCCC=C[C@H]2C)c2cc(OC)ccc21	-2	.	-1	-1	-5
Cc1cccc(C)c1NCc1n[nH]c(=S)n1-c1ccccc1	0	4.7*	-1	0	3
CC(C)c1ccc(NC(=O)O[C@H]2CC[C@@]34CCCN3C(=O)CCC[C@H]4[C@H]2C)cc1	-4	.	-2	.	-4
CCCOC(=O)C1=C(C)NC2=C(C(=O)CCC2)C1c1cccs1 (configuration not stated)	-2	1	2.1*	0	-2
COc1ccccc1C=NN=Cc1ccccc1OC	2	0	1.1*	-1	1
O=C(Cn1c(-c2cncs2)nc2ccccc21)N1CCOCC1	-2	.	-1	-1	1
CC(=O)c1sc(NC(=O)c2ccccc2)nc1-c1ccccc1	2	4.8*	1	3	12*
COC(=O)CC[C@@H](/C=C/C(=O)OC(C)(C)C)Sc1ccc(C(C)(C)C)cc1	-2	.	-1	0	1
CC(=O)Nc1ccc(/C=C/c2nc3ccccc3o2)cc1	4	4.5*	0	2	13*
COc1ccc(CN(CCN2CCOCC2)C(=O)c2cc(F)ccc2F)cc1OC	-3	.	-1	0	-2

Bioassay records (PubChem)
